Measurements taken from PubChem BioAssay (NCI).
This is part of a sample that, as a whole, favours compounds with a hit. Of some 79,000 tested, about 15% had one in any assay. Unmarked numbers belong to inactive results. Active and inactive are the calls of the source. Rule as the data show it: active = growth inhibition above about 70%; inactive = the rest.

Test: NCI Yeast Anticancer Drug Screen. Data for the rad50 strain (AID 155);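 also: 0% = growth of vehicle-only cultures of the same strain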
Conditions: S. cerevisiae rad50 strain growth inhibition; at 50.0 µM; active compounds read high
Procedure, shortened: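 Relative growth inhibition (compound vs vehicle) was measured in yeast with a defined repair-gene alteration.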

Q: With `S=C(Nc1cc(Cl)cc(Cl)c1)SCc1ccccc1` as the compound, how does the growth inhibition read?
A: 99.1% (active)

Q: Which growth inhibition does the source give for `CCCOc1cc(C(=O)OCCN(CC)CC)cc(OCCC)c1OCCC` here?
A: 36.9%

Q: For `C=C1C(=O)[C@@]23CC[C@H]4[C@@](C)(CCC[C@@]4(C)C(=O)OC)[C@@H]2CC[C@]1(O)C3`, which growth inhibition is on record?
A: 92.2% (active)

Q: Which growth inhibition does the source give for `CCCSc1ncnc2nc(C)[nH]c12` here?
A: 6.9%

Q: Which growth inhibition does the source give for `O=C1C=CC(=O)N1CCCCCCN1C(=O)C=CC1=O` here?
A: 99% (active)

Q: Which growth inhibition does the source give for `CCOC(=O)c1[nH]c2c([N+](=O)[O-])cccc2c1[N+](=O)[O-]` here?
A: 97% (active)

Q: For `CSC(=S)/C(=C/Nc1ncccn1)c1ccccc1`, which growth inhibition is on record?
A: 94.8% (active)

Q: Which growth inhibition does the source give for `N#CNc1nc(N)c(-c2ccc(Cl)cc2)c(C(=O)Nc2ccc(Cl)c(Cl)c2)n1` here?
A: -5.15%

Q: For `COc1ccc2c(c1)c(=O)c1c(NCCN(C)C)ccc3nnn2c31`, which growth inhibition is on record?
A: 28.2%

Q: For `CCC[CH2][Sn]([S][Sn]([CH2]CCC)([c]1ccccc1)[c]1ccccc1)([c]1ccccc1)[c]1ccccc1`, which growth inhibition is on record?
A: 99.3% (active)

Q: For `CCC1=CCC2C(=O)c3cc4ccccc4cc3C(=O)C2C1` (stereo unspecified), which growth inhibition is on record?
A: 89.3% (active)

Q: For `Cc1ccccc1NC(=O)C1C(=O)N(c2ccccc2C)C(=O)/C1=N/O` (stereo unspecified), which growth inhibition is on record?
A: -21.4%

Q: For `CCCCc1[nH]ccc2c(C)c3nc4ccccc4c3cc12`, which growth inhibition is on record?
A: 96.8% (active)

Q: With `O=C(O)C(Br)C(Br)C(=O)Nc1ccc(Cl)c(Cl)c1` (stereo unspecified) as the compound, how does the growth inhibition read?
A: 96.3% (active)

Q: Which growth inhibition does the source give for `Cc1cc(C)c2c(c1)sc1nncn12` here?
A: 97.9% (active)

Q: For `CC(=O)C(C=O)C(C)=O.CC(=O)CC(C)=O.CC(=O)CC(C)=O.[Ru]`, which growth inhibition is on record?
A: 36.9%
